Assay [1] is described as follows: qHTS assay to identify small molecule antagonists of the thyroid receptor (TR) signaling pathway - cell viability counter screen (AID 743064). Further: nearly all actives have a fitted effect of over 50% in size. Further: potency means the concentration at half of the fitted maximal effect. In short, it runs like this:
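Rat GH3 pituitary tumor cells stably expressing two TR response elements driving luciferase were plated, rested 4 h, then dosed with library compounds and T3 (1 nM final). After 23.5 h at 37 °C, CellTiter-Fluor was added for 30 min and fluorescence recorded.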

Assay [2] is described as follows: qHTS assay to identify small molecule antagonists of the thyroid receptor (TR) signaling pathway (AID 743065). Further: nearly all actives have a fitted effect of over 55% in size. Further: potency means the concentration at half of the fitted maximal effect. In short, it runs like this:
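GH3.TRE-Luc rat pituitary cells carrying two TR response elements driving luciferase were plated for 4 h, given compound plus 1 nM T3 (final), and incubated 23.5 h at 37 C. ONE-Glo luminescence measured reporter inhibition; CellTiter-Fluor fluorescence tracked cytotoxicity.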

Assay [3] deals with thyroid hormone receptor (rat, GH3 cells). Kind of assay: qHTS assay to identify small molecule agonists of the thyroid receptor (TR) signaling pathway (AID 743066; calls by dose curve). A general note: qHTS replaces the single test concentration by a dilution series.
Assay [4] can be described thus: qHTS assay to identify small molecule antagonists of the estrogen receptor alpha (ER-alpha) signaling pathway - cell viability counter screen (AID 743074; calls by dose curve;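 further: HEK293 cells carrying ER-alpha-UAS-bla reporter stimulated with 17beta-estradiol; nearly all actives have a fitted effect of over 45% in size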).
Assay [5] in a line: qHTS assay to identify small molecule antagonists of the estrogen receptor alpha (ER-alpha) signaling pathway using the BG1 cell line - cell viability counter screen (AID 743081).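 Further: compound given together with 17beta-estradiol as the ER stimulus; nearly all actives have a fitted effect of over 45% in size.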 Further: potency means the concentration at half of the fitted maximal effect.
Assay [6] deals with Aromatase (Homo sapiens) (UniProt P11511). Description: qHTS assay to identify aromatase inhibitors (AID 743083). Further: nearly all actives have a fitted effect of over 55% in size. Further: potency means the concentration at half of the fitted maximal effect.
The nature of assay [7]: qHTS assay to identify aromatase inhibitors - cell viability counter screen (AID 743084).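 Further: cells stimulated with testosterone during compound exposure; nearly all actives have a fitted effect of over 55% in size.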 Further: potency means the concentration at half of the fitted maximal effect.
Assay [8] has as its target Aryl hydrocarbon receptor (Homo sapiens) (UniProt P35869). Description: qHTS assay to identify small molecule that activate the aryl hydrocarbon receptor (AhR) signaling pathway (AID 743085). Further: nearly all actives have a fitted effect of over 15% in size. Further: potency means the concentration at half of the fitted maximal effect.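 On activation: HG2L7.5c1 human HepG2 liver cells with stably integrated DRE-driven firefly reporter; series mostly up to about 70 µM.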 In short, it runs like this: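 Compounds were tested in HepG2 hepatocellular carcinoma cells harbouring a stably integrated luciferase gene under control of 20 DREs. Increased reporter signal after 24 h treatment at 37C was taken as AhR activation.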

Assay [9] is described as follows: qHTS assay to identify small molecule that activate the aryl hydrocarbon receptor (AhR) signaling pathway - cell viability counter screen (AID 743086). Further: nearly all actives have a fitted effect of over 45% in size. Further: potency means the concentration at half of the fitted maximal effect. In short, it runs like this:
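HepG2-AhR-luc (HG2L7.5c1) cells, 4000/well, were preincubated 5 h at 37C, exposed to compound in qHTS format for 24 hr at 37C, then given CellTiter-Fluor for 30 min; viability was read as fluorescence in the reporter wells.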

The target in assay [10] is Peroxisome proliferator-activated receptor gamma (Homo sapiens) (UniProt P37231). Description: qHTS assay to identify small molecule agonists of the peroxisome proliferator-activated receptor gamma (PPARg) signaling pathway (AID 743094; active means well fitted activation curve with a large enough effect in the signal ratio in the repeat runs, not every such curve was filed as active; inconclusive means weak or mixed curves, or effect the other way; inactive means no such curve, though single readings can be large or run the other way; the % refers to the signal ratio). In short, it runs like this: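 Agonism was assessed in a beta-lactamase reporter system, HEK293H cells with a stably integrated UAS-bla construct under PPARg control; the 17 h treatment at 37C preceded a 1 h room-temperature FRET substrate read.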

The nature of assay [11]: qHTS assay to identify small molecule antagonists of the peroxisome proliferator-activated receptor gamma (PPARg) signaling pathway - cell viability counter screen (AID 743194). Further: nearly all actives have a fitted effect of over 55% in size. Further: potency means the concentration at half of the fitted maximal effect. In short, it runs like this: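 PPARg-UAS-bla HEK293H cells were plated, rested 5 h at 37 C, then treated with compounds plus rosiglitazone (50 nM final) for 17 h at 37 C; viability was then read by CellTiter-Glo luminescence after 30 min at room temperature.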

Assay [12] in a line: qHTS assay for small molecule agonists of the antioxidant response element (ARE) signaling pathway (AID 743202; active means well fitted activation curve with a large enough effect in the signal ratio in the repeat runs, not every such curve was filed as active; inconclusive means weak or mixed curves, or effect the other way; inactive means no such curve, though single readings can be large or run the other way; the % refers to the signal ratio; further: potency means the concentration at half of the fitted maximal effect). In short, it runs like this: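 Following a 16 h, 37 C exposure of reporter HepG2 cells (ARE-driven beta-lactamase, 2,000 cells/well) to compounds, FRET substrate was applied for 2 h at room temperature and fluorescence intensity recorded.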
Assay [13] is described as follows: qHTS assay for small molecule agonists of the antioxidant response element (ARE) signaling pathway - cell viability counter screen (AID 743203; calls by dose curve; further: nearly all actives have a fitted effect of over 55% in size). An outline of the steps:
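ATP content via CellTiter-Glo luminescence served as the viability measure. Cells: ARE-bla HepG2, 2,000 per well. Exposure: 16 hrs, 37C/5% CO2.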

A short description of assay [14]: qHTS assay for small molecule activators of the heat shock response signaling pathway - cell viability counter screen (AID 743209). Further: nearly all actives have a fitted effect of over 50% in size. An outline of the steps:
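Compounds dissolved in DMSO were added to overnight-plated HSE-bla HeLa cells and left 5 h at 37 C. Cell viability was quantified by luminescence using CellTiter-Glo.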

Assay [15] addresses Estrogen receptor (Homo sapiens) (UniProt P03372). Kind of assay: qHTS assay to identify small molecule agonists of the estrogen receptor alpha (ER-alpha) signaling pathway (AID 743075; calls by dose curve;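 further: HEK293 GripTite cells with ER-alpha and UAS-driven beta-lactamase reporter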).
Assay [16] can be described thus: qHTS assay to identify small molecule antagonists of the estrogen receptor alpha (ER-alpha) signaling pathway using the BG1 cell line (AID 743080; calls by dose curve;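 further: BG1 cells stimulated with 17beta-estradiol alongside compound; nearly all actives have a fitted effect of over 25% in size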; further: potency means the concentration at half of the fitted maximal effect). In short, it runs like this: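 Endogenous full-length ER-alpha in BG1-Luc-4E2 cells drives a stably integrated 4×ERE luciferase gene; compounds were tested against 17beta-estradiol over 21.5 h, with luminescence and multiplexed viability fluorescence recorded.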

The nature of assay [17]: qHTS assay for small molecule activators of the heat shock response signaling pathway (AID 743210; active means well fitted activation curve with a large enough effect in the signal ratio in the repeat runs, with a control signal flat, not every such curve was filed as active; inconclusive means weak or mixed curves; the % refers to the signal ratio; further: series mostly up to about 63 µM). An outline of the steps:
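Heat shock element–beta-lactamase HeLa reporter cells; qHTS with compounds for 5 h at 37 C; detection by FRET substrate fluorescence after 2.5 h at RT.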

The target in assay [18] is Estrogen receptor (Homo sapiens) (UniProt P03372). Kind of assay: qHTS assay to identify small molecule antagonists of the estrogen receptor alpha (ER-alpha) signaling pathway (AID 743069; active means well fitted curve in the direction sought with a large enough effect in the signal ratio in the repeat runs, not every such curve was filed as active; inconclusive means weak or mixed curves, or effect the other way; inactive means no such curve, though single readings can be large or run the other way; the % refers to the signal ratio; further: potency means the concentration at half of the fitted maximal effect). An outline of the steps:
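A 17beta-estradiol challenge was applied right after compound transfer to ER-alpha-UAS-bla HEK293 cells previously kept in charcoal-stripped serum. Plates stood 18 hr at 37C and 5% CO2; fluorescence was read following 2 hr FRET substrate loading at room temperature.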

Assay [19] has the same target. Kind of assay: qHTS assay to identify small molecule agonists of the estrogen receptor alpha (ER-alpha) signaling pathway using the BG1 cell line (AID 743079). Further: nearly all actives have a fitted effect of over 20% in size.
The target of assay [20] is Peroxisome proliferator-activated receptor gamma (Homo sapiens) (UniProt P37231). Description: qHTS assay to identify small molecule antagonists of the peroxisome proliferator-activated receptor gamma (PPARg) signaling pathway (AID 743191; calls by dose curve; further: series mostly up to about 63 µM; nearly all actives have a fitted effect of over 30% in size). In short, it runs like this: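 GeneBLAzer PPARg UAS-bla HEK293H cells carrying a UAS-driven beta-lactamase reporter were plated at 3000 cells/well, preincubated 5 h at 37C, then given compound for 17 h at 37C; LiveBLAzer B/G FRET substrate was read after 1 h at room temperature.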

“And” between values parts separate entries of the source, which are not always exact repeats. Identical values can stand only once. More than one record can exist for a structure, and the calls need not agree. The source made the active and inactive calls. Unless noted, the call rests on the fitted dose curve; in most records, active means well fitted curve in the direction sought with a large enough effect in the repeat runs; inconclusive means weak or mixed curves; inactive means no such curve, though single readings can be large; an effect the other way counts as inactive or inconclusive.

Sequence of Aryl hydrocarbon receptor (Homo sapiens) (P35869 whole entry, looked up): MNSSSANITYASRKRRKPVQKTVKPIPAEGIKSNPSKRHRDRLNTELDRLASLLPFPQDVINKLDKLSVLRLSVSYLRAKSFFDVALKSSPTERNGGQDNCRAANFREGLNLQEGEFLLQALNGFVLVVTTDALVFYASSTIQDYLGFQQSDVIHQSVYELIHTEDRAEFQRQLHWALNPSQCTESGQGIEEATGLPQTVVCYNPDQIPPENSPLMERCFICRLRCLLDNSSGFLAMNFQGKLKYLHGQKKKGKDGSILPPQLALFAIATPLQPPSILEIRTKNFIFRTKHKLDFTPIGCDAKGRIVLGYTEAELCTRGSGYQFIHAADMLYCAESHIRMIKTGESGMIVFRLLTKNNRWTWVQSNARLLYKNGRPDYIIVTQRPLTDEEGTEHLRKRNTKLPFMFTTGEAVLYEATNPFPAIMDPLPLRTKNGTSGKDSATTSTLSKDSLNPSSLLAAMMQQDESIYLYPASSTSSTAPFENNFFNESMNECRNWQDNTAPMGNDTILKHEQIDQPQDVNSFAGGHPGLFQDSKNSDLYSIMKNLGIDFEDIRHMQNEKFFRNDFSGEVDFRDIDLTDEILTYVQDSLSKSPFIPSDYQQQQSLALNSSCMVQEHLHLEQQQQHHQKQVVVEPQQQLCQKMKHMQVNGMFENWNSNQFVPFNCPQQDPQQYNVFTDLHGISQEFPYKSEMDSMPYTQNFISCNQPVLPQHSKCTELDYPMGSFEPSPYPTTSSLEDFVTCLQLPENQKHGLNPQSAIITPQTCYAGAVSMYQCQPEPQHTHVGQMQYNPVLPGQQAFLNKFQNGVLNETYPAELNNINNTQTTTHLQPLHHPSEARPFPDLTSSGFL
Sequence of Aromatase (Homo sapiens) (P11511 whole entry, looked up): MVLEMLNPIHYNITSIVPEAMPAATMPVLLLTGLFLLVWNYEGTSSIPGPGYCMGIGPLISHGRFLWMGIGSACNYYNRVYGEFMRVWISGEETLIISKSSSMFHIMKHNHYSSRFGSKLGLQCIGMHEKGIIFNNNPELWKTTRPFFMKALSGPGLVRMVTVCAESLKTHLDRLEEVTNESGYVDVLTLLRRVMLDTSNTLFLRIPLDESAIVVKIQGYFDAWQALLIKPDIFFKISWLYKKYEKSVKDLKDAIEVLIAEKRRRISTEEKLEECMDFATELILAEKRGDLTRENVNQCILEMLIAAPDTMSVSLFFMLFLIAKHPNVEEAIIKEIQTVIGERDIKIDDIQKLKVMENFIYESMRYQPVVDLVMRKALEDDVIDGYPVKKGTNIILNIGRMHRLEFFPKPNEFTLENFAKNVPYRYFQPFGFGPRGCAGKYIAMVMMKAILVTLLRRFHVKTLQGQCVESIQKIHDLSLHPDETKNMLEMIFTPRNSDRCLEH
Sequence of Estrogen receptor (Homo sapiens) (P03372 whole entry, looked up): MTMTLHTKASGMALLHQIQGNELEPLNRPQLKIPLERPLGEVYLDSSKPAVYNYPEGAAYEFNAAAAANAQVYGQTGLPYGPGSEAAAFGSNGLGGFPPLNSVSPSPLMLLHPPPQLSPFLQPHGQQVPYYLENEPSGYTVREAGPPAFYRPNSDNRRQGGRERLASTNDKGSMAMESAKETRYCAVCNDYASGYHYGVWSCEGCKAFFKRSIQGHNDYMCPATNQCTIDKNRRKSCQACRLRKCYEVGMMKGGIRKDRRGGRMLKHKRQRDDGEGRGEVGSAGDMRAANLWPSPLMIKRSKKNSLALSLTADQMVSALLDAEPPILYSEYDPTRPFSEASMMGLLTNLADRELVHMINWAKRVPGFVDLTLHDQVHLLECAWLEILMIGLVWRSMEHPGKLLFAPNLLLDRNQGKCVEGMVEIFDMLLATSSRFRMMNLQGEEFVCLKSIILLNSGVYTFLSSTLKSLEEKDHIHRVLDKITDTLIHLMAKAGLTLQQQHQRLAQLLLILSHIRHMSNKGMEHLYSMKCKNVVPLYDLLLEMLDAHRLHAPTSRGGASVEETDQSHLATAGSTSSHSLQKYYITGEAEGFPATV
Sequence of Peroxisome proliferator-activated receptor gamma (Homo sapiens) (P37231 whole entry, looked up): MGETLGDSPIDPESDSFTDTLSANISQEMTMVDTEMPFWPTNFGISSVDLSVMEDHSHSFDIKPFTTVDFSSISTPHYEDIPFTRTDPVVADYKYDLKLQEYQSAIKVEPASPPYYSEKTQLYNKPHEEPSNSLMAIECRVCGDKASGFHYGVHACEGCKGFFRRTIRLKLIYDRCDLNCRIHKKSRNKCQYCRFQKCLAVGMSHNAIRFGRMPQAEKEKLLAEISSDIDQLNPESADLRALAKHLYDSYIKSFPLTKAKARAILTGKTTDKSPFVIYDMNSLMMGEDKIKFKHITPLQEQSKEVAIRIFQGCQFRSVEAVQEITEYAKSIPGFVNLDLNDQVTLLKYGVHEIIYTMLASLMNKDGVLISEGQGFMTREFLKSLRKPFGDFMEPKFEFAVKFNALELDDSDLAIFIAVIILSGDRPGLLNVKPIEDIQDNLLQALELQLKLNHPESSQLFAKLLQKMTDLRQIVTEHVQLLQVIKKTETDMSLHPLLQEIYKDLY

Take `CCCCCCC(C)(C)S`: the Potency result in assay [1], in assay [2], in assay [4], in assay [5], in assay [6] and in assay [7] was “inactive” in each case. For the same compound, the Potency entry in [8], in [9], in assay [11], in assay [12], in assay [13] and in assay [14] was “inactive” each time. The outcome in assay [3] and in assay [10] was inactive.
Regarding `CC#C[C@]1(O)CC[C@H]2[C@@H]3CCC4=CC(=O)CCC4=C3[C@@H](c3ccc(N(C)C)cc3)C[C@@]21C`, the Potency is 9.44 µM (active) and 34.4 µM (active) in assay [1]; 4.73 µM (active) and 24.3 µM (active) in assay [2]; 16.8 µM (active) and 68.6 µM (active) in assay [16]; 11.9 µM (active) and 30.6 µM (active) in assay [6]. In addition, in assay [3], the compound was called inactive. Besides, the Potency result in [4], in [15], in assay [5], in assay [7], in assay [8] and in assay [13] was “inactive” each time. Further, in [14], the Potency entry is “inactive”.
For `O=C(Oc1ccccc1)c1ccc(O)cc1`, the Potency result in assay [1], in assay [2], in assay [4], in assay [5], in assay [6] and in assay [7] was “inactive” throughout. Besides, the Potency entry in assay [8], in [11], in [12], in assay [13] and in assay [14] was “inactive” each time. Further, the compound was classed as inactive in assay [3], in assay [10] and in [17].
For `COC(=O)Nc1nc2ccc(Sc3ccccc3)cc2[nH]1`, the Potency was 202 nM (active) in assay [1]; 202 nM (active) and 217 nM (active) in [2]; 1.8 µM (active) and 9.69 µM (active) in [8]. Further, the compound was classed as inactive in [3] and in assay [10]. Besides, the Potency result in [4], in assay [5], in [6], in [7], in assay [11] and in assay [13] was “inactive” each time. In assay [14], the Potency result was “inactive”.
Turning to `CN(C)c1ccc(C(=N)c2ccc(N(C)C)cc2)cc1`, the Potency is 53.8 µM (active) and 26.3 µM (active) in assay [1]; 7.6 µM (active) and 7.4 µM (active) in assay [2]; 37.4 µM [inconclusive] (active) in assay [18]; 30.3 µM (active) and 14.8 µM (active) in [5]; 23.4 µM (active) in assay [9]; 23.6 µM (active) in assay [11]. Moreover, the outcome in [3] and in [10] was inactive. Besides, the Potency entry in [15], in [13] and in assay [14] was “inactive” throughout.
Consider `NC(=O)/N=N/C(N)=O`, for which the Potency result in assay [1], in assay [2], in [18], in assay [15], in assay [19] and in assay [16] was “inactive” each time. Further, the Potency entry in assay [5], in [6], in assay [7], in assay [8], in assay [11] and in [12] was “inactive” in each case. The Potency result in assay [13] and in [14] was “inactive” in each case. Besides, the compound was called inactive in assay [3] and in assay [10].
For the compound `NCCc1ccc(O)c(O)c1`, the Potency was 27400 nM (active) in assay [1]; 48.7 µM (active) in [2]; “inactive and 54.6 µM (active)” in assay [5]; 27.4 µM (active) in assay [7]; 109 nM (active) and 376 nM (active) in assay [12]. The outcome in assay [3] and in assay [10] was inactive. The Potency result in [18], in assay [4], in assay [15], in [6], in assay [8] and in assay [9] was “inactive” each time. The Potency result in assay [20], in [11], in assay [13] and in assay [14] was “inactive” each time.
For the compound `NS(=O)(=O)c1cc2c(cc1Cl)NC=NS2(=O)=O`, the Potency entry in assay [1], in assay [2], in assay [18], in [15], in assay [19] and in assay [16] was “inactive” throughout. The Potency entry in assay [5], in assay [6], in assay [7], in assay [8], in assay [9] and in assay [11] was “inactive” each time. Moreover, the Potency entry in assay [12], in assay [13] and in assay [14] was “inactive” throughout. The compound was called inactive in assay [3], in assay [10] and in assay [17].

These data come from PubChem BioAssay (Tox21).
